# Reference: PubChem BioAssay AID2284100 (EPA ToxCast)
# The source made the active and inactive calls. Rule for the calls: active = hit-call score of the fitted dose curve at least 0.9, where 1 is the maximum; inactive = score below 0.9.
# Target: human KDR (VEGFR2) Receptor Tyrosine Kinase, KDR (gene 3791) (UniProt P35968)
# Experiment: ERF_FR_ENZ_hKDR: Eurofins (ERF) Enzymatic Radiometric [Km ATP] KinaseProfiler LeadHunter Assay for human KDR (VEGFR2) Receptor Tyrosine Kinase
# Protocol: ERF_FR_ENZ_hKDR is a biochemical, single-readout assay that uses extracted gene-proteins in a cell-free assay. Measurements were taken 1 hour after chemical dosing in a 96-well plate. See KDR (VEGFR2) Human RTK Kinase Enzymatic LANCE Assay [Km ATP], Cerep.ERF_FR_ENZ_hKDR is an assay component calculated from the ERF_FR_ENZ_hKDR assay. It is designed to measure enzyme activity using a type of enzyme reporter as detected by fluorescence intensity with LANCE technology.Data from the assay component ERF_FR_ENZ_hKDR was analyzed at the assay endpoint, ERF_FR_ENZ_hKDR, in the positive analysis fitting direction relative to DMSO as the negative control and baseline of activity. Using a type of enzyme reporter, loss-of-signal activity can be used to understand changes in enzymatic activity as they relate to gene KDR. To generalize the intended target to other relatable targets, this assay endpoint is annotated to the kinase intended target family, where the subfamily is receptor tyrosine kinase.
# KDR (h) is incubated with 8 mM MOPS pH 7.0, 0.2 mM EDTA, 0.33 mg/mL myelin basic protein, 10 mM MgAcetate and [gamma-33P]-ATP (specific activity and concentration as required). The reaction is initiated by the addition of the Mg/ATP mix. After incubation for 40 minutes at room temperature, the reaction is stopped by the addition of phosphoric acid to a concentration of 0.5%. […]
# Chain of human KDR (VEGFR2) Receptor Tyrosine Kinase, KDR (gene 3791) (P35968 whole entry, looked up): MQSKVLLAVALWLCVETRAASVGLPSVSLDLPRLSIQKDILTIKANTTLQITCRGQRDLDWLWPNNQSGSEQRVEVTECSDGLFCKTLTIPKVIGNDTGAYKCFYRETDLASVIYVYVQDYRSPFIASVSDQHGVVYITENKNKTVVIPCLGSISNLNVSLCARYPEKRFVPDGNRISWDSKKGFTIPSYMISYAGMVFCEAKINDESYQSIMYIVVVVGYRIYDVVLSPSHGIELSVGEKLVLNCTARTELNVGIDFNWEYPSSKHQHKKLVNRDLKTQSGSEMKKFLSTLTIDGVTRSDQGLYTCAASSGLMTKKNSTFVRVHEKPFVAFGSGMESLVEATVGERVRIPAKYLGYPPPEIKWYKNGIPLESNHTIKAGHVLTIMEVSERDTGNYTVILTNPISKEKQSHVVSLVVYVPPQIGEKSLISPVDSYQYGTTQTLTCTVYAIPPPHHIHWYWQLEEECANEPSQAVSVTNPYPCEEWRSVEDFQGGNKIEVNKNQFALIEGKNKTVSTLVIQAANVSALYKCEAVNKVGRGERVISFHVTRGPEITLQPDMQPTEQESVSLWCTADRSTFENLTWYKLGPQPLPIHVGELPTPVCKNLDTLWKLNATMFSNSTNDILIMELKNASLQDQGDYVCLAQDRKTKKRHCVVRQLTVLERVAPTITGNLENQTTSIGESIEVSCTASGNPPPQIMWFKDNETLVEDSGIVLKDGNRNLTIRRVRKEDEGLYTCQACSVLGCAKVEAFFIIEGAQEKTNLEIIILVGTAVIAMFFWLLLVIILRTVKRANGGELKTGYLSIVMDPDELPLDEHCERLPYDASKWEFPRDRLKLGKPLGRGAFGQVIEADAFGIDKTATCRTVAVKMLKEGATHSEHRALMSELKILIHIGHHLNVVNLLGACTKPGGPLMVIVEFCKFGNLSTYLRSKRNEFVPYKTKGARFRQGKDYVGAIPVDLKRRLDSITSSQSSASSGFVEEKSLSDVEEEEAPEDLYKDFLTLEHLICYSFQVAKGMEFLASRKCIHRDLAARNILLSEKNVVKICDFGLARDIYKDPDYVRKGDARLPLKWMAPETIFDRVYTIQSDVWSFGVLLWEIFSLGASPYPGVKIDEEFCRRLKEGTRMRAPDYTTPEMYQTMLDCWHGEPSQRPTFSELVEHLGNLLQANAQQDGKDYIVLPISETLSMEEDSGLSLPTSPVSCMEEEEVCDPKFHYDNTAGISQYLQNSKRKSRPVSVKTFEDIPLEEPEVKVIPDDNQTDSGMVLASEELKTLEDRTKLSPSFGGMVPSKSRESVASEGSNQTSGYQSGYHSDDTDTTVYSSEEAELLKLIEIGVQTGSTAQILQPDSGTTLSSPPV
row,Compound,AC50
1,O=C(/C=C/c1ccc(O)cc1)CC(=O)/C=C/c1ccc(O)cc1,2.39 µM (active)
